An excerpt weighted towards active compounds, which were near 5.4% of everything screened.
FMDV antiviral = foot and mouth disease virus antiviral activity; Potency, µM (highest dose often 57.9 µM), hits mostly inhibitors; FMDV antiviral cell-based qHTS; 410,000 tested, 1.2% active; AID 1159524; calls by dose curve; tested in HEK293T cells; note: read-out not given here; nearly all actives have a fitted effect of over 45% in size
VACV Venus inh = inhibitors of vaccinia virus (Venus reporter); Potency, µM (highest dose often 36.5 µM), usual class: inhibitors; Vaccinia virus Venus reporter expression, fluorescence; 330,000 tested, 0.46% active; calls by dose curve; tested in A549 cells; note: nearly all actives have a fitted effect of over 30% in size
Sm TGR inh = S. mansoni TGR enzyme inhibition; AID 485364; Potency, µM (highest dose often 114 µM), most hits filed as inhibitors; Q962Y6; purified TGR, DTNB reduction, TNB absorbance 405 nm; 360,000 tested, 3% active; active = well fitted inhibition curve with a large enough effect; inconclusive = small, poorly fitted or top-dose-only effect; inactive = no such curve, though single readings can be large or run the other way; note: nearly all actives have a fitted effect of over 60% in size
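TGR 20 nM + NADPH 100 uM (dispensed conc.), cpd preinc 15 min RT; start with NADPH (500 uM addition) then DTNB (15 mM addition). Kinetic TNB absorbance, 405 nm filter. Four-parameter Hill fit across titration.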
Lassa entry inh = Lassa virus entry inhibition | Lassa virus pseudotype entry inhibition, cell reporter | Potency, µM (doses to about 37.9 µM), hits mostly inhibitors | 300,000 tested, 1.2% active | AID 540256; calls by dose curve; tested in HEK293 cells; note: nearly all actives have a fitted effect of over 50% in size
Marburg entry inh = Marburg virus entry inhibition | Marburg virus pseudotyped entry inhibition, cell reporter | Potency, µM (top dose mostly 37.8 µM), hits mostly inhibitors | 300,000 tested, 1.8% active | AID 540276; calls by dose curve; tested in HEK293 cells
Vaccinia mCherry = inhibitors of vaccinia virus infection (mCherry reporter signal); Vaccinia virus mCherry reporter infection, fluorescence; AID 720579; Potency, µM (titrated, usually from 36.5 µM), hits mostly inhibitors; 310,000 tested, 0.63% active; calls by dose curve; tested in A549 cells; note: nearly all actives have a fitted effect of over 35% in size
A number is an active result; 0 = inactive; ? = inconclusive; - = not tested or not shown; ! = not confirmed by another sample; [ ] = remark or other dose.

SMILES	FMDV antiviral	VACV Venus inh	Sm TGR inh	Lassa entry inh	Marburg entry inh	Vaccinia mCherry
CCn1c(=O)c2sccc2n2c(CCC(=O)Nc3ccc(C(C)C)cc3)nnc12	0	0	0	0	0	0
CCN1CCc2c(OCC(=O)N3N=C(c4cccs4)CC3c3ccc(F)cc3)cccc2C1=O (configuration not stated)	0	?	0	11µM	?	?
Nc1nc2ccccc2n1C(=O)c1ccccc1	0	-	-	-	-	-
COc1ccc(C2C(C(=O)c3ccccc3)N3c4ccccc4C=CC3C2[N+](=O)[O-])cc1 (configuration not stated)	0	0	40µM	0	0	0
Cc1nc2c(OCc3ccc(C#N)cc3)cccn2c1N(C)C(=O)CCC1CCCC1	22µM	0	-	-	-	0
Nc1c(C(=O)NCc2ccco2)sc2nc3c(cc12)C(=O)CCC3	0	-	8.9µM	0	?	-
COCCNc1nc2cc(-c3ccc(F)cc3)sc2c(=O)n1C	0	0	-	-	-	0
CN(Cc1ccc(OC(F)F)cc1)C(=O)c1cccc(S(=O)(=O)N2CCN(c3ccccc3)CC2)c1	20µM	-	-	-	-	-
C/C(=N\Nc1nc2ccccc2c(=O)n1O)c1ccco1	0	0	39.8µM	0	?	0
COc1ccc(C(=O)N2CC(=O)Nc3ccc(F)cc3C2c2ccc(F)cc2)c(OC)c1 (configuration not stated)	0	0	0	0	0	0
CCOC(=O)CNC=C(C(=O)OCC)C(=O)OCC	0	0	0	0	0	-
CC(=O)c1ccc(F)c(-c2cc(C)cc3c2OC(CNC(=O)c2cccnc2)C3)c1 (configuration not stated)	0	0	-	-	-	0
O=C(CSc1nnnn1Cc1ccccc1)NCCc1ccccc1	0	0	0	0	0	0
O=C(NC1CCCCC1)Sc1ccc(Cl)cc1	32µM	0	?	0	0	0
Cc1ccccc1-c1nc(CS(=O)(=O)CC(=O)NCc2ccco2)c(C)o1	0	0	?	0	0	0
Cc1cc(C)cc(N2C(=O)NC(=O)/C(=C\c3cccn3-c3ccc(Cl)cc3)C2=O)c1	8.91µM	0	?	?	?	0[1.46 µM]
O=C(CN1CCN(S(=O)(=O)c2ccc(Br)cc2)CC1)N/N=C/c1ccc(Cl)c([N+](=O)[O-])c1	0	0	0	?	15µM	0
COC(=O)N/N=C/c1cn(Cc2ccc(F)cc2)c2ccccc12	0	-	0	-	-	-
COc1ccc(N2C(=O)[C@@H]3[C@H](C2=O)[C@H](C(C)=O)N2c4ccccc4C=C[C@@H]32)cc1	0	0	?	0	0	0
CCC(=O)Nc1nc2ccccc2n1Cc1ccc(Cl)cc1	?	-	0	?	12µM	-
O=C(Nc1ccc2c(c1)OCCO2)c1cccc(Br)c1	0	0	0	0	?	0
O=c1c(Cl)c(N2CCCCC2)cnn1-c1nc2ccccc2[nH]1	?	-	0	?	?	-
O=C(C1CC12CCN(Cc1cccc3cccnc13)CC2)N1CCN(Cc2cccs2)CC1 (configuration not stated)	0	0	-	-	-	0
Cc1ccc(SC(=O)c2c(C)noc2-c2cc(C)on2)cc1	?	0	7.9µM	0	0	?
CCc1ccc2[nH]c(=O)c(CN(Cc3ccc(OC)cc3)Cc3nnnn3CCOC)cc2c1	?	0	0	?	14µM	-
SMILES	FMDV antiviral	VACV Venus inh	Sm TGR inh	Lassa entry inh	Marburg entry inh	Vaccinia mCherry
CC(O)(COc1ccccc1)c1ccc2c(c1)CN(Cc1cccc3cccnc13)CCO2 (configuration not stated)	0	0	-	-	-	0
CCN(CC)C(=O)CSc1nc2c(sc(=S)n2-c2ccccc2)c(=O)n1Cc1ccco1	?	-	0	?	9.2µM	-
O=C(Nc1ccc2c(c1)OCCO2)c1cc2ccccc2o1	0	0	0	7.94µM	3.98µM	0
Clc1ccccc1/C=C/c1nc(-c2ccccn2)no1	3.98µM	0	0	?	?	0
CN1CCN(CC/C=C2/c3ccccc3Sc3ccc(S(=O)(=O)N(C)C)cc32)CC1	0	?	0	-	4µM!	0
CN1CCN(C(=O)CCCN2C(=O)/C(=C/c3cccc(Br)c3)SC2=S)CC1	0	0	0	?	10µM	0
C=CC[C@@H](CC(=O)N[C@H](CO)Cc1ccccc1)C(=O)N[C@@H](COC(=O)[C@H](CC=C)CC(=O)OC(C)(C)C)Cc1ccccc1	0	?	-	-	-	0
COc1ccc(C(=O)Nc2nc3ccccc3[nH]2)cc1	0	?	0	?	?	0
Cc1nc(C)c(-c2csc(Nc3ccccn3)n2)s1	0	-	?	-	-	-
O=C(COC(=O)c1cccc(S(=O)(=O)N2CCc3ccccc32)c1)NCc1ccco1	0	0	0	0	0	0
COc1ccc(O)c(C2Nc3ccccc3-n3c(-c4ccccc4)c4c(=O)n(C)c(=O)n(C)c4c32)c1 (configuration not stated)	39.8µM	0	0	0	0	?
Cc1cc2c(c(=O)o1)C(c1ccc([N+](=O)[O-])o1)C(C#N)=C(N)O2 (configuration not stated)	0	0	14µM	0	0	0
COc1ccc(OC)c(CC(=O)Nc2ccc3c(c2)CCC3)c1	0	0	0	0	0	0
OC(c1ccc(Cl)cc1)c1ncc(-c2ccc(Oc3ccccc3)cc2)[nH]1 (configuration not stated)	0	?	-	-	-	10µM
CCc1nnc(NC(=O)c2cc(-c3ccco3)nc3ccccc23)s1	0	0	15.8µM	0	0	0
CC(C)(C)CC(=O)Nc1cc(S(=O)(=O)N2CCCCCC2)ccc1Cl	0	0	0	0	?	0
Cc1ccc(NC(=O)CCNC(=O)c2ccc([N+](=O)[O-])cc2)cc1S(=O)(=O)N(C)C	28.2µM	0	0	?	10µM	0
O=c1c2sccc2n(Cc2cc(=O)n3cc(Cl)ccc3n2)c(=O)n1-c1ccccc1	0	0	0	0	0	0
COc1ccc2c(c1)c1c(c(=O)n(-c3ccccc3C)c(=O)n1CC(=O)Nc1c(C)cccc1C)n2C	0	0	0	0	-	0
COc1ccc(-c2csc(N(CCCN(C)C)C(=O)c3ccccc3C)n2)cc1	0	?	0	10µM	?	?
Oc1ccc(C2C[C@H]3CC[C@@H]2C3)cc1O (some centres not stated)	0	0	1µM	0	?	0
CCc1ccc(NC(=O)N2CCOc3ccc(Cl)cc32)cc1	0	0	0	0	-	0
Cc1ccc(Cn2ncc3c(N4CCCC4)ncnc32)cc1	0	0	0	0	0	-
CCCCOc1ccc(C(=O)NCCS(=O)(=O)N2CCN(c3ccc(F)cc3)CC2)cc1	0	0	0	0	-	0
Cc1ccc(N/N=C/c2ccncc2)cc1	0	-	50µM	-	-	-
O=C(NCCCN1CCCCC1)C1CCC(=O)N1CCc1ccccc1 (configuration not stated)	0	0	0	0	0	-
CC(=O)OCC(=O)[C@@]12OC(C)(C)OC1CC1C3CC(F)C4=CC(=O)C=C[C@@]4(C)[C@@]3(F)C(O)C[C@]12C (some centres not stated)	0	0	-	-	-	0
CCSc1nnc(-c2cnn(-c3ccccc3)c2-n2cccc2)n1C	0	0	0	0	?	-
CN1C(=O)/C(=C/c2cccn2-c2ccc3ccccc3c2)C(=O)NC1=S	28.2µM	0	0	?	?	-
